Measurements from PubChem BioAssay (Tox21).
Records with an inconclusive call do not appear. Calls of active or inactive are those of the source. Unless noted, calls follow the shape of the dose curve; as a rule, active = well fitted curve in the direction sought with a large enough effect in the repeat runs; inconclusive = weak or mixed curves; inactive = no such curve, though single readings can be large; an effect the other way counts as inactive or inconclusive.

Columns and labels:
[1] = qHTS assay to identify small molecule agonists of the hypoxia (HIF-1) signaling pathway - cell viability counter screen (AID 1224844; calls by dose curve; also: nearly all actives have a fitted effect of over 50% in size; also: potency is read from the fitted curve at half-maximal effect)
Method in brief: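 HRE-bla ME-180; 0.5% dFBS; cpd 17 h, 37C, 5% CO2; CellTiter-Glo lum., 30 min RT, post-FRET read, same wells.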

[2] = qHTS assay to identify small molecule agonists of H2AX (AID 1224845; active = well fitted activation curve with a large enough effect in the signal ratio in the repeat runs, not every such curve was filed as active; the % refers to the signal ratio; also: potency is read from the fitted curve at half-maximal effect)
Method in brief: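 Wild-type CHO-K1 cells, plated overnight, exposed 3hr at 37C to 15 concentrations (0.76% DMSO final). Lysed, then HTRF anti-pH2AX (S139) cryptate and anti-H2AX-d2 antibodies, 24 hr room temperature; 665/620 nm emission read.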

[3] = qHTS assay to identify small molecule agonists of the hypoxia (HIF-1) signaling pathway (AID 1224846; active = well fitted activation curve with a large enough effect in the signal ratio in the repeat runs, not every such curve was filed as active; the % refers to the signal ratio)
Method in brief: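 Reporter induction in HRE-bla ME-180 cells is taken as agonism: cells sit 5 hrs after plating, receive compounds or DMSO only, incubate 17 hrs at 37C under 5% CO2, and are loaded with CCF4-AM for beta-lactamase FRET measurement.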

[4] = qHTS assay to identify small molecule agonists of the estrogen related receptor (ERR) signaling pathway from Tox21 library (AID 1224849; calls by dose curve; also: nearly all actives have a fitted effect of over 15% in size); conditions: ERR reporter cell line, ONE-Glo luciferase, 18 h; at 92.4 µM (top of the series) unless noted
Method in brief: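 Tox21 compounds tested for ERR agonism in an NTP reporter cell line: 18 h treatment at 37 C, then ONE-Glo luminescence.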

[5] = qHTS RealTime-Glo MT Cell Viability Assay in HepG2 cells - 24 hour (AID 1224867); also: nearly all actives have a fitted effect of over 50% in size
Method in brief: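 Cell number in HepG2 cultures estimated from NanoLuc luminescence generated by metabolic reduction of a prosubstrate by living cells. The homogeneous, nonlytic format allowed repeated reads at 0, 8, 16, 24, 32 and 40 h of compound exposure.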

[6] = qHTS RealTime-Glo MT Cell Viability Assay in HEK293 cells - 32 hour (AID 1224868); also: nearly all actives have a fitted effect of over 50% in size; also: potency is read from the fitted curve at half-maximal effect; as to activity change, negative = cytotoxic: top concentration of the series differs between compounds
Method in brief: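 Homogeneous bioluminescent viability format in HEK293 cells (600 cells/well). Following 5 h at 37 C/5% CO2, 23 nL compound was pintooled; the signal was measured repeatedly during 40 h incubation.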

[7] = qHTS assay to identify small molecule agonists of H2AX - cell viability counter screen (AID 1224847; calls by dose curve; also: top concentration of the series differs between compounds; nearly all actives have a fitted effect of over 30% in size)
Method in brief: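 Viability of CHO-K1 (wild type) cells after 3 hr compound exposure was measured by CellTiter-Glo luminescence.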

[8] = A CellTox Green Cytotoxicity Assay to monitor cytotoxicity in HEK293 cells - 0 hour (AID 1224869); also: nearly all actives have a fitted effect of over 50% in size
Method in brief: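 Tox21 screen in HEK293: membrane-impermeant cyanine dye fluoresces on binding dead-cell DNA; compound pinned 5 h post-seeding, plates held at 37 C, signal read repeatedly through 40 h.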

[9] = qHTS assay to identify small molecule antagonists of the estrogen related receptor (ERR) signaling pathway from Tox21 library (AID 1224848); also: nearly all actives have a fitted effect of over 50% in size
Method in brief: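 Compounds dissolved in DMSO are pin-transferred onto ERR reporter cells (2,000 per well) that have settled for 6 h at 37 C. Plates then incubate 18 h at 37 C before ONE-Glo luciferase reagent and a luminescence read 30 min later.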
% is scaled to controls: 0 for no effect and ±100 for the full control effect.

CCOC(=O)COc1ccc2c(c1)CC(NCC(O)c1cccc(Cl)c1)CC2 (stereo not given)
inactive: Potency [1] | Potency [2] | outcome [3] | activity change, positive = activation [4] -15.6% | Potency [5] | Potency [6]

NC(=O)Cc1cccc(C(=O)c2ccccc2)c1N
inactive: Potency [1] | Potency [2] | outcome [3] | Potency [7] | Potency [6] | Potency [8]

COC(=O)C(C)O (stereo not given)
inactive: Potency [1] | Potency [2] | outcome [3] | Potency [7] | Potency [5] | Potency [6] | Potency [8]

CC(C)Nc1nc(N)nc(Cl)n1
inactive: Potency [1] | Potency [2] | outcome [3] | Potency [7] | Potency [5] | Potency [6] | Potency [8]

CC(C)(C)c1ccc(OC(=O)c2ccccc2O)cc1
inactive: Potency [1] | Potency [2] | outcome [3] | Potency [9] | Potency [5] | Potency [6]

CC1(O)CSC(C)(O)CS1 (stereo not given)
inactive: Potency [1] | Potency [2] | outcome [3] | Potency [7] | Potency [6] | Potency [8]

CCCCCCOc1ccc(N)cc1
active: Potency [2] 56.6 µM
inactive: Potency [1] | outcome [3] | Potency [9]

CC(C)CC(=O)OCc1ccccc1
inactive: Potency [1] | Potency [2] | outcome [3] | Potency [7] | Potency [5] | Potency [6]

CCN(CC)CCNC(=O)COc1ccc(Cl)cc1
inactive: Potency [1] | Potency [2] | outcome [3] | Potency [7] | Potency [5] | Potency [6] | Potency [8]

COc1ccc2nc(NC(=O)Nc3ccccc3)sc2c1
inactive: Potency [2] | outcome [3] | Potency [7] | Potency [5] | Potency [8]
active: Potency [1] 19 µM

CS(=O)(=O)c1ccc([C@@H](O)[C@@H](CF)NC(=O)C(Cl)Cl)cc1
inactive: Potency [1] | Potency [2] | outcome [3] | Potency [7] | Potency [8]

NC1=NCC2c3ccccc3Cc3ccccc3N12 (stereo not given)
inactive: Potency [1] | Potency [2] | outcome [3] | Potency [7] | Potency [5] | Potency [6] | Potency [8]

CCCCC(CC)COC(=O)COc1cc(Cl)c(Cl)cc1Cl (stereo not given)
inactive: Potency [1] | Potency [2] | outcome [3] | Potency [7] | Potency [5] | Potency [6] | Potency [8]

COc1ccc(S(=O)(=O)Nc2nnc(CC(C)C)s2)cc1
inactive: Potency [1] | Potency [2] | outcome [3] | Potency [7] | Potency [5] | Potency [6] | Potency [8]

OCCN1CCN(CCO)CC1
inactive: Potency [1] | Potency [2] | outcome [3] | Potency [7] | Potency [6] | Potency [8]

CC(=O)N[C@@H](CC(C)C)C(=O)O
inactive: Potency [1] | Potency [2] | outcome [3] | Potency [9] | activity change, positive = activation [4] -0.851% [at 42.5 µM] | Potency [5] | Potency [8]

CCCCCOc1ccc(C2SC(=O)NC2=O)cc1OCC (stereo not given)
inactive: Potency [1] | Potency [2] | outcome [3] | Potency [7] | Potency [6] | Potency [8]

Cc1cc(S(=O)(=O)O)c(N)cc1Cl
inactive: Potency [1] | Potency [2] | outcome [3] | Potency [7] | Potency [5] | Potency [8]

CCC(=O)c1ccc2c(c1)N(CCCN(C)C)c1ccccc1S2
active: Potency [6] 16.9 µM
inactive: Potency [1] | Potency [2] | outcome [3] | Potency [7] | Potency [8]

COC(C)CCO (stereo not given)
inactive: Potency [1] | Potency [2] | outcome [3] | Potency [7] | Potency [6] | Potency [8]

C[C@@H]1CN(c2c(F)c(N)c3c(=O)c(C(=O)O)cn(C4CC4)c3c2F)C[C@H](C)N1
inactive: activity change, negative = cytotoxicity [1] -0.675% [at 15.8 µM] | activation (H2AX phosphorylation) [2] 0.193% [at 31.6 µM] | activation [3] 0.203% [at 15.8 µM] | activity change, negative = cytotoxicity [7] 2.57% [at 31.6 µM] | activity change, negative = cytotoxicity [5] 2.81% [at 15.8 µM] | activity change, negative = cytotoxic [6] -1.37% [at 15.8 µM] | cytotoxicity [8] 8.42% [at 15.8 µM]

CCN(O)CC
inactive: Potency [1] | Potency [2] | outcome [3] | Potency [7] | Potency [5] | Potency [6] | Potency [8]

CCCOCCC
inactive: Potency [1] | Potency [2] | outcome [3] | Potency [7] | Potency [5] | Potency [6] | Potency [8]

CN(CC1(C)CCCO1)S(=O)(=O)c1ccc(Cl)c(S(N)(=O)=O)c1 (stereo not given)
inactive: Potency [1] | Potency [2] | outcome [3] | Potency [7] | Potency [5] | Potency [8]

C[C@@H](N)C(=O)O
inactive: Potency [1] | Potency [2] | outcome [3] | Potency [7] | Potency [5] | Potency [6]

Cc1cn([C@@H]2O[C@H](CO)[C@@H](O)[C@@H]2F)c(=O)[nH]c1=O
inactive: Potency [1] | Potency [2] | outcome [3] | Potency [7] | Potency [5] | Potency [6] | Potency [8]

CC1=CC(=O)CC(C)(C)C1=O
inactive: Potency [1] | Potency [2] | outcome [3] | Potency [7] | Potency [5] | Potency [8]

COc1nc(C)nc(NC(=O)NS(=O)(=O)c2ccccc2OCCCl)n1
inactive: Potency [1] | Potency [2] | outcome [3] | Potency [9] | activity change, positive = activation [4] -0.581% | Potency [6] | Potency [8]

CC(C)(C)C1CCCCC1=O (stereo not given)
inactive: Potency [1] | Potency [2] | outcome [3] | Potency [7] | Potency [5] | Potency [6] | Potency [8]

CCN(CC)C(=O)N(CC)CC
inactive: Potency [1] | Potency [2] | outcome [3] | Potency [7] | Potency [5] | Potency [6] | Potency [8]

C=CC(C)(O)CC/C=C(\C)CCC=C(C)C (stereo not given)
inactive: Potency [1] | Potency [2] | outcome [3] | Potency [7] | Potency [5] | Potency [6] | Potency [8]

CC(=O)OC(C)OC(C)=O
inactive: Potency [1] | Potency [2] | outcome [3] | Potency [7] | Potency [5] | Potency [6] | Potency [8]

O=C1Nc2ccc([N+](=O)[O-])cc2C1=O
inactive: Potency [1] | Potency [2] | outcome [3] | Potency [7] | Potency [8]

Cc1ccc(C(C)C)cc1O
inactive: Potency [1] | Potency [2] | outcome [3] | Potency [7] | Potency [5] | Potency [6] | Potency [8]

CN(C)Cc1ccccc1
inactive: Potency [1] | Potency [2] | outcome [3] | Potency [7] | Potency [5] | Potency [8]

O=C(O)C(=O)Cc1c[nH]c2ccccc12
inactive: Potency [1] | Potency [2] | outcome [3] | Potency [7] | Potency [5] | Potency [6]

Nc1ccc2ccccc2c1S(=O)(=O)O
inactive: Potency [1] | Potency [2] | outcome [3] | Potency [7] | Potency [5] | Potency [8]

NS(=O)(=O)c1cc(-c2nn[nH]n2)c(NCc2cccs2)cc1Cl
inactive: Potency [1] | Potency [2] | outcome [3] | Potency [5] | Potency [6]
